Screening results as filed in PubChem.
aSyn 5UTR act = Activators working through SNCA 5'UTR binding (MLPCN); activity score, % (tested at 7.5 µM), hits read low; hit rate 7.1% among 300,000; alpha-synuclein 5'UTR reporter, activators screen; in the data active = activity score below about -60%
Large screens that a line does not name were inactive. Not all results are given here.

Cc1cc2ncc(-c3ccc(Cl)cc3)cn2n1	aSyn 5UTR act -84
CCCCC(=O)Nc1ccc(C(=O)Nc2ccc(OC)cc2[N+](=O)[O-])cc1	none
N/C(=N\OCc1ccc([N+](=O)[O-])cc1)c1ccccn1	none
CNc1oc(/C=C/c2cccc(OC)c2)nc1C#N	aSyn 5UTR act -180
Cc1ccc(NC(=O)CN(C)C(=O)Cn2ncc(Cl)c(Cl)c2=O)cc1	none
CC1CCC/C(=C(\C#N)c2nc(-c3cc4ccccc4oc3=O)cs2)C1 (stereo not drawn)	aSyn 5UTR act -122
CCOc1ccc(C(Nc2cccnc2)c2cc(Cl)c3cccnc3c2O)cc1 (stereo not drawn)	none
CC(C)CNC(=O)c1cc(-c2ccco2)on1	aSyn 5UTR act -137
COc1ccc(-c2csc(Nc3ccccc3)n2)cc1	aSyn 5UTR act -150.4
O=C(Oc1ccc(Cl)cc1)N1CCCCC1	aSyn 5UTR act -110
Cc1nc2cc(NC(=O)Nc3nccs3)ccc2n1C	aSyn 5UTR act -99.3
O=C(NC(=O)c1csnn1)Nc1ccccc1Cl	aSyn 5UTR act -103
COc1ccc(CC(=O)N(C)Cc2ccc(Cl)cc2)cc1S(=O)(=O)N1CCOCC1	aSyn 5UTR act -115.2
CCc1ccc(NC(=O)c2noc3c2CCc2ccccc2-3)cc1	aSyn 5UTR act -95.3
Cc1cccc(/N=C/c2c(O)[nH]c3ccccc23)n1	aSyn 5UTR act -211
O=C(/C=C/c1c(Cl)cccc1Cl)Nc1ccncc1	aSyn 5UTR act -293
COC(=O)C1=C(Nc2ccccc2NC(=O)c2ccccc2C(=O)O)CSC1	aSyn 5UTR act -167.3
CSc1ccc(-c2cc(=O)c3ccccc3o2)cc1	aSyn 5UTR act -328.1
O=c1oc2cc(O)c(Cl)cc2c2ccccc12	aSyn 5UTR act -88
Cc1ccc(-n2nnc(-c3ccnc4ccccc34)n2)cc1	aSyn 5UTR act -190.6
Cc1cc(C(=O)N/N=C/c2c[nH]c3ccccc23)c(C)o1	aSyn 5UTR act -81.0
O=C(N/N=C/C1CCCCC1)c1ccccn1	aSyn 5UTR act -116
O=C1CN(c2ccccc2)C(=S)N1C(=O)c1ccccc1	aSyn 5UTR act -153.6
O=C(/C=C/Nc1cccc(F)c1)c1ccco1	aSyn 5UTR act -264.0
OCc1nc2ccccc2n1CCCOc1ccc(Br)cc1	aSyn 5UTR act -104
Cc1csc(NC(=O)CSc2nsc(SCC(=O)Nc3nc(C)cs3)c2C#N)n1	aSyn 5UTR act -210
COc1ccc(-c2nn(-c3ccccc3)cc2/C=N/NS(=O)(=O)c2ccccc2)cc1	aSyn 5UTR act -62
O=C(Nc1ccc(-c2cn3c(n2)SCC3)cc1)c1ccc2c(c1)OCO2	aSyn 5UTR act -87
CCOc1ccc(C(=O)c2cccs2)cc1	aSyn 5UTR act -182
CCN(CC)S(=O)(=O)c1cc(C(=O)Nc2cc(C)[nH]n2)ccc1Cl	aSyn 5UTR act -161
Cn1c2c(c(=O)[nH]c1=O)C(c1ccc(O)cc1)C1=C(N2)c2ccccc2C1=O (stereo not drawn)	aSyn 5UTR act -67
Cc1cccc(NC(=S)NC(=O)c2ccc(-c3ccccc3)cc2)n1	aSyn 5UTR act -109
CCCNC(=O)C1CC(=O)N(c2ccc(OCc3ccc(F)cc3)cc2)C1 (stereo not drawn)	aSyn 5UTR act -92.1
O=C(N/N=C/c1ccc(Br)s1)c1ccccn1	aSyn 5UTR act -96
COc1ccccc1NC(=O)c1cc2ccc(O)cc2o/c1=N\O	aSyn 5UTR act -97.0
Cc1nc(NC(=O)C(C)Oc2cccc(Cl)c2)sc1C(=O)N(C)C (stereo not drawn)	aSyn 5UTR act -65
Cc1cc(C(=O)Nc2cccc(C(=O)O)c2)oc1C	none
Cc1ccc(-c2nn(-c3ccccc3)cc2C=C2C(=O)CC(C)(C)CC2=O)cc1	aSyn 5UTR act -94
CCC(C)NS(=O)(=O)c1ccc(NC(=O)C(Sc2ccccc2)c2ccccc2)cc1 (stereo not drawn)	none
Cc1ccc(-c2csc(N3C(=N)SCC3=O)n2)cc1	aSyn 5UTR act -162
O=C(Nc1nc(-c2nc3ccccc3s2)cs1)C1CC1	aSyn 5UTR act -96
Cc1noc(N)c1C(=O)Nc1ccc(C(C)(C)C)cc1	aSyn 5UTR act -106
Cc1nn(Cc2c(F)c(F)c(F)c(F)c2F)c(C)c1NC(=O)c1ccc(COc2cc(Cl)ccc2Cl)cc1	aSyn 5UTR act -133
COc1cccc(NC(=O)c2ccc(NC(=O)C(C)(C)C)cc2)c1	aSyn 5UTR act -188.6
C/C(=C\c1ccc(N)cc1)c1nc2ccccc2[nH]1	aSyn 5UTR act -172
COc1ccc(Cn2c(C3CC3)nc3ccc(NC(=O)C4CC4)cc3c2=O)cc1	aSyn 5UTR act -280.3
Cc1ccc(CNC(=O)C2(S(=O)(=O)c3ccccc3)CC=CC2)cc1	aSyn 5UTR act -113.7
O=C(Nc1ccc(-c2nc3ccccc3s2)cc1)C1=COCCO1	none
CCOc1cc(/C=C2\N=C(C)OC2=O)cc(Br)c1OCC(=O)OC	aSyn 5UTR act -64
COc1ccc2nc(NC(=O)c3ccc([N+](=O)[O-])o3)sc2c1	aSyn 5UTR act -161
CN1CCc2nc(SCC(=O)Nc3ccc(Cl)cc3)c(C#N)cc2C1	aSyn 5UTR act -65
C=CCn1c(NC(=O)c2ccc(C)cc2)nc2ccccc21	aSyn 5UTR act -111
Nc1c(-c2cccs2)cnn1-c1nc(-c2ccc(F)cc2)cs1	aSyn 5UTR act -124
Cc1c(/C=C/C(=O)c2ccccc2O)cnn1C	aSyn 5UTR act -227
COc1ccc2c(c1OC)C(=O)N(c1ccccn1)C2	aSyn 5UTR act -121.7
Clc1cccc(Nc2nc(-c3cccnc3)cs2)c1	aSyn 5UTR act -271
O=C(/C=C\Nc1ccc2c(c1)OCO2)c1cccs1	aSyn 5UTR act -147
COc1cccc(/C=N/NC(=O)C(=O)Nc2ccccc2OC(F)(F)C(F)F)c1O	none
CC(C)c1ccc(C(=O)Nc2cccnc2)cc1	aSyn 5UTR act -96.0
COc1cc(CNc2ccc3[nH]c(=O)[nH]c3c2)ccc1OCc1ccc(C)cc1	aSyn 5UTR act -118
C/C(=N\OC(=O)Nc1ccccc1)c1ccc(C)cc1	aSyn 5UTR act -113.0
COc1ccc(OC)c(NC(=O)c2nc3ccccc3s2)c1	aSyn 5UTR act -168
Nn1c(COc2ccc(Cl)cc2)nc2ccccc2c1=O	aSyn 5UTR act -67
CCOC(=O)c1c(C)oc2c(F)c(F)c(F)c(F)c2c1=O	aSyn 5UTR act -85
CSc1nnc(NC(=O)c2ccco2)s1	aSyn 5UTR act -77
CCOC(=O)C1CCN(S(=O)(=O)c2c(Cl)ccc3nonc23)CC1	aSyn 5UTR act -309
Cc1cc(N/N=C/c2ccc(O)cc2O)nc(-c2ccccc2O)n1	none
O=[N+]([O-])c1ccc(/C=N/Nc2ccc3ccccc3c2)o1	aSyn 5UTR act -104
O=C(Nc1ccc(F)c(Cl)c1)c1nsc(Cl)c1Cl	aSyn 5UTR act -110.4
O=[N+]([O-])c1cccc(C2Nc3cccc4cccc(c34)N2)c1	aSyn 5UTR act -72
CCOc1ccccc1-n1nnnc1SCc1nc2ccccc2s1	aSyn 5UTR act -233
CCSc1nnc(NC(=O)c2ccc(C)o2)s1	aSyn 5UTR act -72.1
Cc1cccc(Nc2nc(-c3ccc(O)c(O)c3)cs2)n1	aSyn 5UTR act -224
COc1ccccc1NC(=O)Nc1nc2ccc(S(N)(=O)=O)cc2s1	aSyn 5UTR act -182.8
O=c1n(-c2ccc(Br)cc2)cnn1-c1ncccc1[N+](=O)[O-]	aSyn 5UTR act -101
CCOc1ccc2nc(NC(=O)CSc3ccccc3)sc2c1	aSyn 5UTR act -69
O=C(COC(=O)c1ccccn1)Nc1nc(-c2ccccc2)cs1	aSyn 5UTR act -79.8
COc1cc(/C=C/[N+](=O)[O-])ccc1OC(=O)c1cc2ccccc2oc1=O	aSyn 5UTR act -102
